Some test systems named below: HCT-15 colon; HT29 colon; SNB-75 CNS; SNB-19 CNS; U251 CNS; PC-3 prostate; SK-MEL-5 melanoma; UACC-62 melanoma; LOX IMVI melanoma; SK-MEL-28 melanoma; SK-MEL-2 melanoma; EKVX NSCLC; SN12C renal; UO-31 renal; TK-10 renal; ACHN renal; CAKI-1 renal; A498 renal; CCRF-CEM leukemia; MOLT-4 leukemia.
Experiment in all cases: NCI-60 one-dose screen, 48 h (100 = growth as untreated, 0 = no growth, -100 = all killed)
Common to all, as to conditions: 10 µM unless noted

About 83,000 compounds went through this panel and 20% of them were active in at least one assay; those are over-represented in the sample as a whole.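 Activity criterion: percent growth below 10, measured after cells in 96-well plates were exposed to a single compound concentration for 48 hours.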 A number with no mark means an inactive call. Calls of active or inactive are those of the source.

On to `CCOC(=O)c1cn2ncnc(Oc3ccc(NC(=O)NC4CCCCC4)c(Cl)c3)c2c1C`, for which the growth was 69.4% with HCT-15 colon; 81.6% with HT29 colon; 0.475% (active) in the assay on SNB-75 CNS; 66.1% with SNB-19 CNS; 49.3% in the assay on U251 CNS; 67.7% in the assay on PC-3 prostate. Moreover, the growth with SK-MEL-5 melanoma was 84.5%; in the assay with UACC-62 melanoma, 80.4%; with LOX IMVI melanoma it was 54.9%; with SK-MEL-28 melanoma, 93.9%; in the assay on SK-MEL-2 melanoma it was 103%; in the assay on EKVX NSCLC it was 74.3%. Moreover, the growth in the assay with SN12C renal is 72.8%; in the assay with UO-31 renal, 79%; in the assay with TK-10 renal, 111%; in the assay with ACHN renal it was 61.5%; in the assay with CAKI-1 renal, 85%; in the assay on A498 renal it was 76.5%. Also, the growth with CCRF-CEM leukemia was 69.8%; in the assay on MOLT-4 leukemia, 75.1%.
`Nc1ncnc2c1N=C(c1ccc(Cl)cc1)CC(c1ccc3c(c1)OCO3)N2` (stereo not given): the growth in the assay with HCT-15 colon was 98.6%; with HT29 colon, 91.7%; in the assay on SNB-75 CNS, 85.7%; in the assay on SNB-19 CNS it was 86.4%; in the assay on U251 CNS, 92.8%; with PC-3 prostate, 85.2%. Moreover, the growth was 98% in the assay on SK-MEL-5 melanoma; 94.8% in the assay with UACC-62 melanoma; 96.5% in the assay with LOX IMVI melanoma; 99.8% in the assay with SK-MEL-28 melanoma; 52% with SK-MEL-2 melanoma; 94.6% in the assay on EKVX NSCLC. Moreover, the growth with SN12C renal is 97.2%; in the assay with UO-31 renal it was 80.5%; in the assay on TK-10 renal, 111%; in the assay on ACHN renal it was 87.6%; in the assay on CAKI-1 renal, 84.1%; with A498 renal it was 99.5%. Moreover, the growth is -54.1% (active) in the assay on CCRF-CEM leukemia and 71.5% in the assay on MOLT-4 leukemia.
Consider `CCCC(O)Cn1ncc(C(=O)OCC)c1NC(=O)NCc1ccccc1F` (stereo not given), for which the growth was 105% in the assay on HCT-15 colon; 81.1% in the assay with HT29 colon; 98.9% in the assay with SNB-75 CNS; 102% in the assay on SNB-19 CNS; 93.8% with U251 CNS; 93.4% in the assay on PC-3 prostate. For the same molecule, the growth with SK-MEL-5 melanoma is 93.2%; in the assay with UACC-62 melanoma, 86.3%; in the assay with LOX IMVI melanoma it was 93.9%; in the assay with SK-MEL-28 melanoma, 110%; in the assay on SK-MEL-2 melanoma it was 74.3%; in the assay on EKVX NSCLC, 95.7%. In addition, the growth in the assay with SN12C renal was 96.8%; in the assay on UO-31 renal it was 74.2%; with TK-10 renal, 99.1%; in the assay on ACHN renal, 107%; in the assay on CAKI-1 renal it was 80.1%; in the assay with A498 renal, 90.7%. The growth is 76.3% with CCRF-CEM leukemia and 71% in the assay with MOLT-4 leukemia.
Take `CCCCN[C@H]1CC[C@@]2(C)[C@@H](CC[C@@]3(C)[C@H]2[C@H](O)C[C@H]2/C(=C(\CCC=C(C)C)C(=O)OC)[C@@H](OC(C)=O)C[C@@]23C)[C@@H]1C`: the growth in the assay on HCT-15 colon was 98.8%; with HT29 colon, 95.7%; in the assay on SNB-75 CNS, 82.9%; with SNB-19 CNS it was 104%; with U251 CNS, 98.2%; in the assay on PC-3 prostate it was 95.2%. For the same molecule, the growth in the assay with SK-MEL-5 melanoma was 93.7%; in the assay on UACC-62 melanoma, 95.5%; in the assay on LOX IMVI melanoma, 97.9%; with SK-MEL-28 melanoma it was 93.4%; in the assay on SK-MEL-2 melanoma it was 106%; with EKVX NSCLC it was 96.9%. The growth with SN12C renal is 94.6%; in the assay on UO-31 renal, 81.5%; in the assay on TK-10 renal, 97.4%; in the assay with ACHN renal, 91.7%; in the assay on CAKI-1 renal it was 90.6%; in the assay with A498 renal, 97.7%. Moreover, the growth was 41.3% with CCRF-CEM leukemia and 10.6% in the assay on MOLT-4 leukemia.
In the case of `CS(=O)(=O)Nc1cc(-c2ccc3ncnc(Nc4ccc5c(cnn5Cc5ccccn5)c4)c3c2)cnc1Cl`, the growth in the assay on HCT-15 colon was 99.2%; with HT29 colon it was 80.7%; in the assay with SNB-75 CNS, 16.2%; in the assay on SNB-19 CNS, 80.6%; with U251 CNS it was 81.5%; in the assay on PC-3 prostate it was 72.8%. The growth was 77.7% in the assay with SK-MEL-5 melanoma; 61.8% in the assay on UACC-62 melanoma; 71% in the assay with LOX IMVI melanoma; 56.1% in the assay with SK-MEL-28 melanoma; 61.8% in the assay on SK-MEL-2 melanoma; 80.8% in the assay on EKVX NSCLC. Also, the growth with SN12C renal was 72.5%; in the assay on UO-31 renal, 64.8%; with TK-10 renal, 65.5%; in the assay with ACHN renal it was 88%; in the assay on CAKI-1 renal, 65.4%; in the assay with A498 renal, 20.4%. Moreover, the growth in the assay on CCRF-CEM leukemia was 60%; with MOLT-4 leukemia it was 78.7%.
For `CN(C)c1ccc(Nc2cc(-c3cccc(OC(F)(F)F)c3)nc3ccc(N4CCCC4)cc23)cc1`, the growth in the assay with HCT-15 colon is -45.5% (active); in the assay with HT29 colon, -12.8% (active); in the assay with SNB-75 CNS it was 55%; in the assay with SNB-19 CNS it was 66%; with U251 CNS, -59.2% (active); in the assay on PC-3 prostate, 18%. For the same molecule, the growth in the assay with SK-MEL-5 melanoma is 96.3%; in the assay on UACC-62 melanoma it was 90.1%; in the assay with LOX IMVI melanoma, -73.7% (active); in the assay with SK-MEL-28 melanoma, -85.3% (active); with SK-MEL-2 melanoma, 106%; with EKVX NSCLC, 89.3%. Further, the growth is 40.3% with SN12C renal; 74% with UO-31 renal; 95.4% with TK-10 renal; 97.6% in the assay on ACHN renal; 89.6% with CAKI-1 renal; 98.3% in the assay on A498 renal. Also, the growth is 3.82% (active) in the assay with CCRF-CEM leukemia and 2.94% (active) in the assay with MOLT-4 leukemia.
`Cc1nc2sc(C(=O)Nc3cccc(Cl)c3C)c(N)c2cc1C(=O)c1ccccc1`: the growth was 9.29% (active) with HCT-15 colon; 3.07% (active) in the assay on HT29 colon; 7.46% (active) in the assay on SNB-75 CNS; 12.7% with SNB-19 CNS; 15.6% in the assay with U251 CNS; 6.12% (active) in the assay with PC-3 prostate. Further, the growth is 9.08% (active) in the assay on SK-MEL-5 melanoma; 17% in the assay on UACC-62 melanoma; 35.8% in the assay on LOX IMVI melanoma; 42.7% with SK-MEL-28 melanoma; 49.7% in the assay on SK-MEL-2 melanoma; 40.5% in the assay on EKVX NSCLC. Moreover, the growth in the assay with SN12C renal is 29.3%; with UO-31 renal, 38.8%; with TK-10 renal, 47.1%; with ACHN renal it was 33.7%; in the assay on CAKI-1 renal it was 33.1%; with A498 renal, -7.4% (active). In addition, the figures for the growth in the assay with CCRF-CEM leukemia and in the assay on MOLT-4 leukemia were 8.23% (active) and 16.4%, respectively.

These data come from PubChem BioAssay (NCI).
